# Most compounds without a hit are left out; they make up all but 2.7% or so of the library.
# Tau ThT inhib = tau fibrillization inhibition (ThT binding); P10636; recombinant tau K18 P301L, heparin-induced fibrillization, ThT fluorescence; Potency, µM (titrated, usually from 57.4 µM), inactives show top-dose activity, negative = inhibition, hits mostly inhibitors; actives 2.1% (n = 270,000); AID 1460; further: potency means the concentration at half of the fitted maximal effect; nearly all actives have a fitted effect of over 55% in size
# Target sequence (P10636 561-689 P618L limits assumed): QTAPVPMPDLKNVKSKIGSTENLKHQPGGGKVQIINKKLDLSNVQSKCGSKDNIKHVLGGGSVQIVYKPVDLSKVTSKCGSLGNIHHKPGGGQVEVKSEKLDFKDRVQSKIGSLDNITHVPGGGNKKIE
#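 Aggregation was driven by heparin (20 uM final) acting on recombinant tau […] bearing P301L in 100 mM sodium acetate pH 7; fibrils were detected with Thioflavin T.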
# Coupling enz = coupling enzyme interference in Giardia aldolase counter-screen; coupling enzyme system counterscreen, AmpLite Red fluorescence; activity change, negative = inhibition, % at 58.2 µM, hits read low; actives 0.67% (n = 290,000); AID 2472; in the data active means activity change below about -30%
#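 Fluorescence at 525 nm excitation and 598 nm emission measured inhibition of the coupled detection system without aldolase. Compounds (at 57.5 uM final) were preincubated 10 min at room temperature with coupling enzyme reagent before a 20 min substrate/AmpLite Red step.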
# Tau fluor counter = counter-screen for tau fibril formation inhibitors. tau K18 P301L Alexa594 fluorescence, heparin fibrillization. actives 0.93% (n = 280,000). Potency, µM (titrated, usually from 57.7 µM), for inactives: at the highest dose activity change, negative = decrease; further: potency means the concentration at half of the fitted maximal effect; nearly all actives have a fitted effect of over 55% in size
#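 Human tau K18 P301L (15 uM unlabeled, 0.24 uM Alexa 594-labeled) in 100 mM sodium acetate pH 7 with 20 uM heparin, 6 hr at 37 C. ThT 30 uM added, 1 hr ambient; Alexa 594 FP and total fluorescence read at 555/632 nm.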
# Tau fibril FP = inhibitors of human tau fibril formation; P10636; K18 P301L tau heparin fibrillization, Alexa594 FP, 6 h; Potency, µM (doses to about 57.7 µM), for inactives: at the highest dose activity, negative = inhibition, hits mostly inhibitors; actives 0.39% (n = 280,000); AID 1468; further: potency means the concentration at half of the fitted maximal effect; nearly all actives have a fitted effect of over 55% in size
#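 Recombinant K18 P301L […], labeled with Alexa 594 at 0.24 uM over 15 uM unlabeled; heparin inducer 20 uM final; 37 C, 6 hr; FP endpoint.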
# Numbers without * were called inactive; ? = inconclusive; nt = not tested or not shown; [ ] = dose if it differs, or a comment. Unless noted, the call rests on the fitted dose curve; in most records, active means well fitted curve in the direction sought with a large enough effect; inconclusive means small, poorly fitted or top-dose-only effect, or another doubt; inactive means no such curve, though single readings can be large; an effect the other way counts as inactive or inconclusive. On the % scale 0 is the no-effect control and ±100 the full control effect.
SMILES,Tau ThT inhib,Coupling enz,Tau fluor counter,Tau fibril FP
CCCCCOC(=O)c1ccc(OC(=O)c2sc3ncn(Cc4cccc(F)c4)c(=O)c3c2C)cc1,-2%,nt,-3%,-12%
COCCn1c(N)c(S(=O)(=O)c2cccs2)c2nc3ccccc3nc21,-15%,-33*,-21%,-6%
COc1ccc(N=c2ssnc2Cl)cc1,13µM*,-1,-24%,?
COc1cc([N+](=O)[O-])cc(/C=N/NC(=O)C(C)Nc2cccc(C)c2)c1O (configuration not stated),11µM*,1,-23%,9%
Cc1ccc(C)n1-c1nnc(N2CCCC(C(=O)NCc3ccc(Cl)cc3)C2)s1 (configuration not stated),-20%,nt,-10%,?
Cc1ccc(Cl)cc1NC(=O)Cn1c(=O)n(CCCS(=O)(=O)C2CCCCC2)c(=O)c2ccccc21,1%,nt,?,-3%
CC1=Nc2ccccc2/C1=C/c1sc(=N)n(-c2nccs2)c1O,5µM*,-7,11µM*[quencher],?
Cn1ccc(C(=O)N/N=C/c2c[nH]c3ccccc23)n1,nt,1,nt,nt
CN1C(=O)/C(=C/c2ccc(-c3ccccc3[N+](=O)[O-])o2)SC1=Nc1ccc(Cl)c(C(=O)O)c1,14µM*,-19,-14%,-11%
Cc1cc(C)c2c(N=NN3CCOCC3)[nH]nc2n1,?,-2,-13%,-4%
CCOC(=O)c1c(N)sc(C(O)(C(F)(F)F)C(F)(F)F)c1-c1ccc(Cl)cc1,?,-1,25µM*[quencher],3%
CCOC(=O)c1c(C)[nH]c(C)c1S(=O)(=O)NCC(=O)Nc1ccc(CC)cc1,2%,nt,-14%,-12%
Cc1ccc(C2=C/C(=C/c3cccnc3)C(=O)O2)c(C)c1,?,-35*,-11%,?
C[C@H]1OC(OC2C(O)[C@@H](O)C(OC3C(O)[C@@H](O)C(O)O[C@@H]3CO)O[C@@H]2CO)[C@H](O)C(O)C1N[C@H]1C=C(CO)[C@@H](O)[C@H](O)C1O (some centres not stated),-3%,-1,-2%,1%
COc1cccc(Nc2cc(-c3ccccc3)nc(C)n2)c1,?,nt,28µM*[quencher],-9%
COc1ccc(Nc2ncc(C(=O)N3CCN(c4ccc(F)cc4)CC3)c3ccccc23)cc1,?,-3,13µM*[quencher],?
Cc1c(C)c2ccc(OC(C)C(=O)NCCCN3CCOCC3)c(C)c2oc1=O (configuration not stated),nt,3,nt,nt
Cc1ccc(N(C)C(=O)C2CCN(S(=O)(=O)c3c(C)noc3/C=C/c3c(C)cc(C)cc3C)CC2)cc1,-11%,nt,-7%,1%
Nc1sc2c(c1C(=O)NC1CCS(=O)(=O)C1)CCCC2 (configuration not stated),32µM*,-16,?,?
O=C1NC(c2cccs2)Nc2sc3c(c21)CCCC3 (configuration not stated),2.5µM*,-9,?,?
COc1ccc(CCNCC(O)Cn2c3ccccc3c3ccccc32)cc1OC (configuration not stated),-12%,1,-29%,-4%
Oc1[nH]c2ccccc2c1N=Nc1ccccc1,?,0,?,-5%
O=C(NCc1ccccc1)c1ccc2nc(-c3ccco3)c(-c3ccco3)nc2c1,14µM*,-19,?,?
O=[N+]([O-])c1cc(Cl)ccc1N1CCCC1,-17%,2,-12%,-9%
CCCCn1c(CNC(=O)C23CC4CC(CC(C4)C2)C3)nnc1SCC(=O)Nc1ccc(F)cc1,-2%,nt,?,-5%
SMILES,Tau ThT inhib,Coupling enz,Tau fluor counter,Tau fibril FP
O=C(CNc1cccc2ccccc12)N/N=C/C(Br)=C/c1ccccc1,?,-4,14µM*[quencher],1%
O=C(N/N=C\c1ccc(-c2ccc([N+](=O)[O-])cc2)o1)c1ccc2c(c1)OCO2,0.89µM*,3,?,7%
O=C(Nc1ccc(N2CCCCC2)cc1)c1ccc2ccccc2n1,13µM*,-3,?,15%
CC(C)Oc1ccc(CNC(=O)c2ccc(CS(=O)Cc3ccccc3Cl)o2)cc1 (configuration not stated),-6%,nt,-6%,?
Cc1cc(=O)oc2cc(Oc3ncccc3[N+](=O)[O-])ccc12,-12%,-5,-15%,4%
COc1cc(S(=O)(=O)NCCc2c(C)[nH]c3ccc(C)cc23)ccc1Br,?,nt,14µM*[quencher],?
Clc1cccc(-c2nc3ccccn3c2Nc2ccc3c(c2)OCCO3)c1,?,nt,7.9µM*[quencher],?
Cc1cccc(NC(=O)N2CC=C(c3c[nH]c4ccccc34)CC2)c1C,?,nt,25µM*[quencher],3%
O=C(CCSCCC(=O)NCc1ccco1)NCc1ccco1,14µM*,-1,-21%,?
C=CCN1C(=O)N/C(=C/c2ccc(N3CCOCC3)o2)C1=O,7.9µM*,-12,-28%,?
Cc1c(N2C(=O)/C(=C\c3ccc(N(C)C)cc3)N(C)C2=S)c(=O)n(-c2ccccc2)n1C,14µM*,0,-10%,4%
CCn1c(=O)c(NC(=O)c2ccccc2)c2n(c1=S)CCCCC2,-5%,-35*,-11%,-13%
O=C(Nc1ccc(Br)cc1F)N1CC=C(c2c[nH]c3ccccc23)CC1,8.9µM*,nt,8.9µM*[quencher],-15%
CC(C)c1ccc(Nc2cc(C(=O)NCCc3ccccc3)c3ccccc3n2)cc1,1%,nt,?,1%
O=C1CCN(CCc2ccccc2)CCN1CCSc1ccccc1,nt,0,nt,nt
COc1ccc(C(=O)Nc2nnc(S(=O)(=O)N3CCC(C)CC3)s2)cc1OC,13µM*,3,?,1%
Cc1ccc(C)c(Nc2ncnc3onc(C)c23)c1,-5%,nt,-5%,-1%
CC#CC(=O)Nc1cc2c(Nc3ccc(F)c(Cl)c3)ncnc2cn1,nt,-44*,nt,nt
COc1ccccc1-c1c(-c2ccc(OCC(=O)NN)cc2O)n[nH]c1C(F)(F)F,-6%,0,?,-2%
COc1ccc(NC(=O)NC23CC4(C)CC(C)(CC(C)(C4)C2)C3)cc1OC,?,3,13µM*[quencher],4%
Cc1c(N/N=C(\C#N)C(=O)c2ccccc2)c(=O)n(-c2ccccc2)n1C,?,0,-20%,-3%
COc1ccc(C2C(=O)N(C3CCCCCC3)CC(=O)N2CCc2ccc(OC)c(OC)c2)cc1 (configuration not stated),13%,nt,7%,5%
COc1ccc(Nc2cc(C)c3cc(NC(=O)Cc4c(F)cccc4Cl)ccc3n2)cc1,?,nt,7.9µM*[quencher],?
COc1ccc(NC(=O)c2ccc3c(c2)NC(=O)CS3)cc1S(=O)(=O)Nc1ccc(Br)cc1,1%,0,?,28µM*
Cc1cccc(-c2cc(C(=O)O)c3c(-c4ccc(F)cc4)[nH]nc3n2)c1,?,nt,-27%,-8%
SMILES,Tau ThT inhib,Coupling enz,Tau fluor counter,Tau fibril FP
CCOC(=O)c1c(NC(=O)/C=C/c2ccc(OC)c(OC)c2)sc(C(C)=O)c1C,-2%,nt,2%,-2%
O=C(Nc1ccc(Cl)cc1)Nc1nnc(CSCc2ccccc2Cl)s1,?,10,2%,?
Cc1ccc(NCC(=O)c2ccccc2)cc1Cl,?,-1,-16%,-9%
COc1cc2ncc3c(-c4ccccc4)nn(CC(=O)NC4CCCCC4)c3c2cc1OC,?,nt,-9%,-12%
CN1CCc2c(sc3ncn4nc(-c5ccccc5O)nc4c23)C1,28µM*,0,-26%,?
Cc1c(Cl)ccc2sc(N3CCN(C(=O)C4CC4)CC3)nc12,?,nt,-20%,-7%

# Compound activity from PubChem.
